High-throughput results deposited in PubChem BioAssay by National Center for Advancing Translational Sciences (NCATS).
Tau fibril FP = qHTS for Inhibitors of Tau Fibril Formation, Fluorescence Polarization. Microtubule-associated protein tau (Homo sapiens), P10636. K18 P301L tau heparin fibrillization, Alexa594 FP, 6 h. Potency, µM (top dose mostly 57.7 µM), most hits filed as inhibitors. 280,000 tested, 0.39% active. AID 1468, 2008; also: nearly all actives have a fitted effect of over 55% in size
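FP of Alexa 594-tau after heparin (20 uM) induction. Substrate: human K18 P301L, 15 uM unlabeled, 0.24 uM labeled. Buffer 100 mM sodium acetate pH 7. 6 hr, 37 C.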
TRb SRC2 PPI = qHTS for Inhibitors of the Interaction of Thyroid Hormone Receptor and Steroid Receptor Coregulator 2; 280,000 tested, 0.065% active; TRbeta-SRC2 peptide binding, fluorescence polarization; receptor liganded with 1 µM T3; Potency, µM (series often up to 106 µM), hits mostly inhibitors; also: nearly all actives have a fitted effect of over 50% in size
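Assay buffer: 20 mM Tris-HCl, 100 mM NaCl, 10% glycerol, 1 mM EDTA, 0.01% NP-40, 1 mM DTT, 1 uM T3, 5% DMSO; TRb LBD 0.6 uM, Texas Red SRC2 20 nM; FP after 5 hr.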
RGS12 GoLoco inh-1 = qHTS Assay for Inhibitors of RGS12 GoLoco Motif Activity (Red Fluorophore); Guanine nucleotide-binding protein G(i) subunit alpha-1 (Homo sapiens), P63096; Gai1:RGS12 GoLoco peptide FP, rhodamine, 10 min; Potency, µM (titrated, usually from 61.6 µM), most hits filed as inhibitors; 230,000 tested, 0.44% active; AID 880, 2007; active = well fitted inhibition curve with a large enough effect, not every such curve was filed as active; inactive = no such curve, though single readings can be large or run the other way; also: nearly all actives have a fitted effect of over 30% in size
Tau fluor cs = Counterscreen qHTS for Inhibitors of Tau Fibril Formation, Fluorescence Polarization; tau K18 P301L Alexa594 fluorescence, heparin fibrillization; 280,000 tested, 0.93% active; Potency, µM (highest dose often 57.7 µM); also: nearly all actives have a fitted effect of over 55% in size
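Human tau K18 P301L (15 uM unlabeled, 0.24 uM Alexa 594-labeled) in 100 mM sodium acetate pH 7 with 20 uM heparin, 6 hr at 37 C. ThT 30 uM added, 1 hr ambient; Alexa 594 FP and total fluorescence read at 555/632 nm.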
TexasRed fluor = Total Fluorescence Counterscreen for Inhibitors of the Interaction of Thyroid Hormone Receptor and Steroid Receptor Coregulator 2. TRb/SRC2 Texas Red total fluorescence interference. Potency, µM (top dose mostly 106 µM). 280,000 tested, 0.29% active. AID 1479, 2009; active = well fitted curve in either direction with a large enough effect; inconclusive = small, poorly fitted or top-dose-only effect
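Flags fluorescent or light-absorbing compounds by total fluorescence, S + 2P, at 555 nm excitation and 632 nm emission. Mixture: 20 nM Texas Red SRC2 peptide, 0.6 uM human TRb LBD, 1 uM T3, 5% DMSO; compound exposure 5 h at ambient temperature.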
Tau ThT inhib = qHTS for Inhibitors of Tau Fibril Formation, Thioflavin T Binding; AID 1460, 2008; recombinant tau K18 P301L, heparin-induced fibrillization, ThT fluorescence; Potency, µM (titrated, usually from 57.4 µM), most hits filed as inhibitors; Microtubule-associated protein tau (Homo sapiens), P10636; 270,000 tested, 2.1% active; also: nearly all actives have a fitted effect of over 55% in size
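ThT emission at 510 nm, taken 1 hr after adding 30 uM dye, quantifies aggregates formed when 20 uM heparin acts on human tau K18 P301L for 6 hr at 37 C.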
RGS12 GoLoco inh-2 = Confirmation qHTS Assay for Inhibitors of RGS12 GoLoco Motif Activity (Red Fluorophore) | 110 tested, 50% active | shares compounds with RGS12 GoLoco inh-1 | Potency, µM (titrated, usually from 57.1 µM), actives largely listed as inhibitors | Gai1/rhodamine-RGS12 GoLoco peptide fluorescence polarization
Tau fibril TEM = Transmission Electron Microscopy Assay for Inhibitors of Tau Fibrillization. recombinant tau K18 P301L fibrillization, TEM grading; stronger effect = higher value. fibril grade (0 = clumped fibrils, 4 = only tiny pieces) (concentration not given with the values). 45 tested, 70% active. shares compounds with Tau ThT inhib;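 active = compounds whose electron micrographs showed tau fibrils broken into shorter filaments or fragments, graded high on fibril breakup; inconclusive = micrographs gave an unclear fibril picture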
tau sediment = Sedimentation Assay for Inhibitors of Tau Fibrillization | shares compounds with Tau ThT inhib | recombinant tau K18 P301L (four-repeat tau fragment), sedimentation SDS-PAGE densitometry | inhibition, % at 100 µM | 110 tested, 50% active | AID 1720, 2009; in the data active = inhibition above about 40%; inconclusive = no clear call, values can overlap the other calls; inactive = below about 18%
A number is an active result; – = inactive; ? = inconclusive; · = no result given; ! = a repeat was not active; [ ] = another dose, or the depositor's remark. In the library only some 3.1% were active in any assay of this set; here they are far more common. Unless noted, calls follow the shape of the dose curve; as a rule, active = well fitted curve in the direction sought with a large enough effect; inconclusive = small, poorly fitted or top-dose-only effect, or another doubt; inactive = no such curve, though single readings can be large; an effect the other way counts as inactive or inconclusive.

SMILES	Tau fibril FP	TRb SRC2 PPI	RGS12 GoLoco inh-1	Tau fluor cs	TexasRed fluor	Tau ThT inhib	tau sediment	others
CCC(=O)Nc1ccc(-c2nnc(SCC(=O)N3CCCCC3)n2C)cc1	–	–	–	–	–	?	·	RGS12 GoLoco inh-2=–
O=C(COc1ccc(Cl)cc1)Nc1nnc(S(=O)(=O)N2CCCCCC2)s1	–	–	·	–	?	?	·
CC(C)C(C)NC(=O)CSc1nc2scc(-c3ccco3)c2c(=O)n1-c1ccccc1 (centres undefined)	4.47µM	–	–	–	–	8.91µM	68.0	Tau fibril TEM=3
Cn1c(SCC(=O)Nc2ccccc2)nnc1-c1ccc(NC(=O)CCc2ccccc2)cc1	–	–	–	–	–	–	·	RGS12 GoLoco inh-2=–
CCCCCCCCCCCCCCCC[n+]1ccc(C(N)=O)cc1	–	–	3.2µM	–	–	–	·	RGS12 GoLoco inh-2=?
Cc1ccc(CSc2ncc(Cl)c(C(=O)Nc3nc4ccc(C)cc4s3)n2)cc1	–	–	·	–	–	–	·
COc1ccc(NC(=O)Cn2cc(S(=O)(=O)N3CCN(c4ccccc4F)CC3)c3ccccc3c2=O)cc1Cl	13µM	–	·	–	–	–	–
CCN(c1ccccc1)S(=O)(=O)c1nnc(NC(=O)C(C)(C)C)s1	?	–	·	–	–	?	–
CCOC(=O)c1nn(-c2ccc(OC)cc2)c(=O)c2c(N)scc12	?	–	–	?	–	8.91µM	66.0	Tau fibril TEM=2
COc1ccc(-c2c(C)nn3c(-c4ccccc4)cc(-c4ccccc4)nc23)cc1OC	–	–	·	?	–	–	·
Cc1ccc2c(c1)COc1c3ccc(C(=O)N[C@@H](C)CO)cc3nn1-2	–	–	–	–	–	–	·
O=C(O)c1cc(NCc2cc(O)ccc2O)ccc1O	–	–	6.3µM	–	–	?	·	RGS12 GoLoco inh-2=2µM
Cc1ccc(C(=O)NCCSc2snnc2C)cc1	–	–	–	–	–	?	·
O=C(NCCCO)Nc1ccc2nc(-c3ccco3)c(-c3ccco3)nc2c1	?	–	–	7.08µM[quencher]	14.1µM[quencher]	?	74.0	Tau fibril TEM=4.5
O=C1NCc2c1c1c3ccccc3[nH]c1c1[nH]c3ccccc3c21	·	·	·	·	·	·	·	RGS12 GoLoco inh-2=–
COc1ccc2c(c1)c(CC(=O)Nc1ccc(C(C)=O)cc1)c(C)n2C(=O)c1ccc(Cl)cc1	?	–	–	?	–	?	–
Cc1ccc(SCc2cc(=O)n(C)[nH]2)cc1	?	?	–	?	–	2.24µM	–
C[n+]1cn(CC(O)COCc2ccccc2)c2ccccc21 (centres undefined)	–	–	16µM	–	–	–	·	RGS12 GoLoco inh-2=14µM
C=CCOc1c(OC)cc(/C=N/Nc2cccc(C(=O)O)c2)c(Br)c1Br	?	–	–	–	–	?	·
O=C(O)c1cccc(CN2C(=O)S/C(=C/c3cccc([N+](=O)[O-])c3)C2=O)c1	–[0.0958 µM]	–	–	–[0.0958 µM]	–	·	·
CN(C(=S)Nc1cccnc1)c1ccc(O)cc1	3.16µM	35.5µM	–	?	–	2µM	51.0	Tau fibril TEM=2
COc1ccc(C)cc1Nc1c2c(nc3nc(-c4cccs4)nn13)CCCC2	–	–	·	–	–	–	·
COc1cc(/C=C/C(=O)N2CCCN(C(=O)/C=C/c3cc(OC)c(OC)c(OC)c3)CC2)cc(OC)c1OC	–	–	–	–	–	–	·
CCN(CC)C(=O)CSc1nc(N)c(C(=O)Nc2ccc(OC)cc2)s1	–	–	–	–	–	–	·
O=C(O)CC1S/C(=N/N=C/c2ccc(-c3ccccc3[N+](=O)[O-])o2)NC1=O (centres undefined)	?	?	–	–	–	2.2µM	58	Tau fibril TEM=4
SMILES	Tau fibril FP	TRb SRC2 PPI	RGS12 GoLoco inh-1	Tau fluor cs	TexasRed fluor	Tau ThT inhib	tau sediment	others
CCOC(=O)c1nn(-c2ccccc2)c(=O)c2c(N)sc(C)c12	·	·	·	·	·	·	–
CCOC(=O)N1CCN(C(=O)c2oc3ccc(S(=O)(=O)N4CCCCC4)cc3c2C)CC1	–	–	–	–	–	–	·
CCCCn1c(=O)[nH]c2nc3cc(N)ccc3nc2c1=O	–	–	13µM	–	–	–	·	RGS12 GoLoco inh-2=8.9µM
CS(=O)(=O)N(CC(=O)NCC1CCCO1)c1cc(Cl)cc(Cl)c1 (centres undefined)	–	–	–	–	–	–	·
Cc1ccccc1C(=O)Nc1cc(-c2cc(C(C)(C)C)oc2C)nn1C	?	–	–	–	–	–	·
Nc1ccc(-c2ccc3ccccc3n2)cc1	–	–	–	?	–	?	–
CCC(=O)Nc1c2c(nn1-c1ccc(C)cc1C)CSC2	–	–	·	–	–	–	·
COc1ccc(CNC(=O)Cn2nc(C)n3cccc3c2=O)cc1	?	–	·	–	–	–	–
Cc1cc2c(cc1C)[n+](C)cn2CC(O)COCc1ccccc1 (centres undefined)	–	–	11µM	–	–	–	·	RGS12 GoLoco inh-2=22µM
COC(=O)c1ccc(NC(=O)CN(C)Cc2cccc(F)c2)cc1	–	–	–	–	–	–	·
O=C(O)/C=C/C(=O)N1CCN(c2ccc(F)cc2)CC1	–	–	–	–	–	–	·
Cc1ccccc1-c1nc(NCc2cccnc2)c2ccccc2n1	?	–	–	–	–	–	·
CCn1c(SCC(=O)N2CCN(c3cccc(Cl)c3)CC2)nc2ccccc2c1=O	–	–	–	–	–	?	·	RGS12 GoLoco inh-2=–
Cn1c(=O)n(C)c2cc(S(=O)(=O)N3CCOCC3)ccc21	–	–	–	–	–	–	·
CCOC(=O)c1nn(-c2ccc(Cl)c(Cl)c2)c(=O)c2c(N)scc12	·	·	·	·	·	·	–
Cc1ccc(N(C)S(=O)(=O)c2nnc(NC(=O)C3CCCCC3)s2)cc1	?	–	·	–	–	–	–
Cc1ccc(NC(=O)N2CCN(c3ccccn3)CC2)cc1	–	–	–	–	–	?	–
